# In paper PMC7862700, “An all-to-all approach to the identification of sequence-specific readers for epigenetic DNA modifications on cytosine”:
# Experiments:
# Experiment in all cases: DAPPL (digital affinity profiling via proximity ligation, sequencing); 10 mM Tris-HCl pH 7.5, 50 mM NaCl, 1 mM DTT, 4% glycerol, room temperature, 30 min; GST-TFs on glutathione beads, 16-mer random dsDNA library, 0.1% formaldehyde crosslink after washing; high values mean tight binding
# [1] = biological target: T1, FLI1 (Homo sapiens, UniProt Q01543 1-452); details: protein: recombinant; tags: N-terminal GST; dsDNA, one strand shown
# T1 sequence: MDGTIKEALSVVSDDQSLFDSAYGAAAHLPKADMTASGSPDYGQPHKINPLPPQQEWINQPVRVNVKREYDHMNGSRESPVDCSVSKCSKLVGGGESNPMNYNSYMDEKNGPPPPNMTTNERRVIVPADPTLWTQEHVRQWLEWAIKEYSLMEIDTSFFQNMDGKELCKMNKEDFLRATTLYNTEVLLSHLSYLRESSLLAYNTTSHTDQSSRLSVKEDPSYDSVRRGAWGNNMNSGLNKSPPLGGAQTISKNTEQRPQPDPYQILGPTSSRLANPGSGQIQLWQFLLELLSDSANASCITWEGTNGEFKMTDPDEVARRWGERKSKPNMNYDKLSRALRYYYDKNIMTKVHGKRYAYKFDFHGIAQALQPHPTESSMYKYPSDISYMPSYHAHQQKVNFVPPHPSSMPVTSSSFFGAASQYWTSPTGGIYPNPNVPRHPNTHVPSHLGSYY
# Summary of the method: (§1)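 Human transcription factors carrying a GST fusion were produced in yeast, bound to glutathione beads, tagged with DNA barcodes and pooled together with a tag-only sample. Each pool was held with 200 nmole of a random double-stranded 16-mer DNA library in Tris/NaCl/DTT/glycerol buffer for 30 min at room temperature, then washed, crosslinked in 0.1% formaldehyde, proximity-ligated with BsaI/T4 ligase (1 h, 37 °C), PCR-amplified and sequenced on an Illumina NextSeq500. Binding signal is the read frequency of each hexamer for a given factor divided by its frequency in the tag-only sample.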
# [2] = biological target: T2, ELK1 (Homo sapiens, UniProt P19419 1-428); details: protein: recombinant; tags: N-terminal GST; dsDNA, one strand shown
# T2 sequence: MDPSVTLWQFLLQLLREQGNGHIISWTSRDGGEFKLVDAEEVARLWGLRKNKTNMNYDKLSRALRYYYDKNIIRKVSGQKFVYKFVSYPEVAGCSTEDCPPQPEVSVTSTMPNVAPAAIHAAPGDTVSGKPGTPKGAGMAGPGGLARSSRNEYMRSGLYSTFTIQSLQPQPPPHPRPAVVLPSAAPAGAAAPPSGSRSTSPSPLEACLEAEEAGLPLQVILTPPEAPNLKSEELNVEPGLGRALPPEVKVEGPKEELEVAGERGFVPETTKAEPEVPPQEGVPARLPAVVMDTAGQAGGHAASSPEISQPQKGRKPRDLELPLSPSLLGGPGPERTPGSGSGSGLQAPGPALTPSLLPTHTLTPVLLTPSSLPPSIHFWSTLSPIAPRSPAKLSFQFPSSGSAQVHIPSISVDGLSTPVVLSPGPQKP
# Summary of the method: as §1
# [3] = biological target: T3, GABPA (Homo sapiens, UniProt Q06546 1-454); details: protein: recombinant; tags: N-terminal GST; dsDNA, one strand shown
# T3 sequence: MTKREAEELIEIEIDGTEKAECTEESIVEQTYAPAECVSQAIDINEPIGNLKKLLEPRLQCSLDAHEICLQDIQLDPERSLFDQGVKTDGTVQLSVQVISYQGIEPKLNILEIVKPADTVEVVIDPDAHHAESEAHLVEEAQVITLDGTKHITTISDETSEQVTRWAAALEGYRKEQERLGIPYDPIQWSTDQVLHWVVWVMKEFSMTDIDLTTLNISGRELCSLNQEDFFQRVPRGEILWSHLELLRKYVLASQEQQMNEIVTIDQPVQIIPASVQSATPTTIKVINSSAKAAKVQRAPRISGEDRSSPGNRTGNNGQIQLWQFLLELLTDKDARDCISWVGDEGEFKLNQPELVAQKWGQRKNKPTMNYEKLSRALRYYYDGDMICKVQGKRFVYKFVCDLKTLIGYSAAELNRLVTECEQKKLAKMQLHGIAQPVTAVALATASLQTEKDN
# Summary of the method: as §1
# [4] = biological target: T4, ERG (Homo sapiens, UniProt P11308 1-479); details: protein: recombinant; tags: N-terminal GST; dsDNA, one strand shown
# T4 sequence: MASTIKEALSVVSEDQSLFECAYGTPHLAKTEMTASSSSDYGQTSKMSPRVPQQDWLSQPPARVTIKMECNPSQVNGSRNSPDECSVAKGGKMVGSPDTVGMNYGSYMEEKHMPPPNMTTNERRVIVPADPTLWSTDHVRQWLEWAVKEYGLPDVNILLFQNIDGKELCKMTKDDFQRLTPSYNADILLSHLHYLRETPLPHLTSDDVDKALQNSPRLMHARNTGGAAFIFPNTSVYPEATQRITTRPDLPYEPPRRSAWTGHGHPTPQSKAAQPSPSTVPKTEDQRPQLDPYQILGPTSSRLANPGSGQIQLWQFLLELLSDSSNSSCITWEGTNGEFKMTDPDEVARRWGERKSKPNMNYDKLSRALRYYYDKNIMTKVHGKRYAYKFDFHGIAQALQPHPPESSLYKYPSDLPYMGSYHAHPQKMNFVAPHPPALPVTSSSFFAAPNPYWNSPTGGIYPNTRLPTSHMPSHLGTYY
# Summary of the method: as §1
# [5] = biological target: ELF1 (Homo sapiens, UniProt P32519 1-619); details: protein: recombinant; tags: N-terminal GST; dsDNA, one strand shown
# Summary of the method: as §1
# [6] = biological target: T5, EHF (Homo sapiens, UniProt Q9NZC4 1-300); details: protein: recombinant; tags: N-terminal GST; dsDNA, one strand shown
# T5 sequence: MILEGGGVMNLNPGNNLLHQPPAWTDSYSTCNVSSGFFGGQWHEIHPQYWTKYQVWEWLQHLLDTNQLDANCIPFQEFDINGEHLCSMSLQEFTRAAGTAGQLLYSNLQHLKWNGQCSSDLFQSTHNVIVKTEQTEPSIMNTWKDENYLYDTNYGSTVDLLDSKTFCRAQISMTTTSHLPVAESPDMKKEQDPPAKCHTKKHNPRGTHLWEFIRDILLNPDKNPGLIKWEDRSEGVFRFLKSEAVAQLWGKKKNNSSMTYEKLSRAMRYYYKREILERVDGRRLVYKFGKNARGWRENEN
# Summary of the method: as §1
# [7] = biological target: SPI1 (Homo sapiens, UniProt P17947 1-270); details: protein: recombinant; tags: N-terminal GST; dsDNA, one strand shown
# Summary of the method: as §1
# [8] = biological target: SPIB (Homo sapiens, UniProt Q01892 1-262); details: protein: recombinant; tags: N-terminal GST; dsDNA, one strand shown
# Summary of the method: as §1
# [9] = biological target: T6, ELK3 (Homo sapiens, UniProt P41970 1-407); details: protein: recombinant; tags: N-terminal GST; dsDNA, one strand shown
# T6 sequence: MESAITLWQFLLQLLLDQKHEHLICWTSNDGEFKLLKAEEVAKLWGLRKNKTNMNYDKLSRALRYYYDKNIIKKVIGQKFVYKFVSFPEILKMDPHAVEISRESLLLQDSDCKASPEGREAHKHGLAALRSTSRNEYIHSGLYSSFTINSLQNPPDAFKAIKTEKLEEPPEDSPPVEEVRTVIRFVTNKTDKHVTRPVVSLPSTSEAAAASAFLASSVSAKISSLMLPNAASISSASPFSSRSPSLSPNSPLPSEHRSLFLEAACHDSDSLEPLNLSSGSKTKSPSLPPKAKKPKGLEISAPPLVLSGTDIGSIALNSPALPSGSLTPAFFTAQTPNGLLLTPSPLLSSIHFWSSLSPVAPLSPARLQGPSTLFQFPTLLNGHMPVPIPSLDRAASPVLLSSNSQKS
# Summary of the method: as §1
# [10] = biological target: T7, FEV (Homo sapiens, UniProt Q99581 1-238); details: protein: recombinant; tags: N-terminal GST; dsDNA, one strand shown
# T7 sequence: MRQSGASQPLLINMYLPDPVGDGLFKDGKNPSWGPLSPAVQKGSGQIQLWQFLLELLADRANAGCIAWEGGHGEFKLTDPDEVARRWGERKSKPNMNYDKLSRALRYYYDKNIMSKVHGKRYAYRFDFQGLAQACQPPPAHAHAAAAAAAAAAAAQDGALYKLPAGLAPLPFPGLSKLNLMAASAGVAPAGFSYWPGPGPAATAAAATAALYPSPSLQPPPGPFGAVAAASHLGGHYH
# Summary of the method: as §1
# [11] = biological target: ETV5 (Homo sapiens, UniProt P41161 1-510); details: protein: recombinant; tags: N-terminal GST; dsDNA, one strand shown
# Summary of the method: as §1
# [12] = biological target: HSF1 (Homo sapiens, UniProt Q00613 1-529); details: protein: recombinant; tags: N-terminal GST; chain copies: 3; dsDNA, one strand shown
# Summary of the method: as §1
# [13] = biological target: T8, SPIC (Homo sapiens, UniProt Q8N5J4 1-248); details: protein: recombinant; tags: N-terminal GST; dsDNA, one strand shown
# T8 sequence: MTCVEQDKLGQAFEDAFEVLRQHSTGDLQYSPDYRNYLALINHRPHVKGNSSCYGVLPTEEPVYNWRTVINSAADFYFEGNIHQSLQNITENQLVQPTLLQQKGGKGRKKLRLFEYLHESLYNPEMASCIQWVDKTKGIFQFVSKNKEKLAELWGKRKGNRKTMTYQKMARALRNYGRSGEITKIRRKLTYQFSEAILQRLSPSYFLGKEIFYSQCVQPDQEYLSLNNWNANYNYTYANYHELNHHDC
# Summary of the method: as §1
# [14] = biological target: ELF4 (Homo sapiens, UniProt Q99607 1-663); details: protein: recombinant; tags: N-terminal GST; dsDNA, one strand shown
# Summary of the method: as §1
# [15] = biological target: T9, ELK4 (Homo sapiens, UniProt P28324-2 1-405); details: protein: recombinant; tags: N-terminal GST; dsDNA, one strand shown
# T9 sequence: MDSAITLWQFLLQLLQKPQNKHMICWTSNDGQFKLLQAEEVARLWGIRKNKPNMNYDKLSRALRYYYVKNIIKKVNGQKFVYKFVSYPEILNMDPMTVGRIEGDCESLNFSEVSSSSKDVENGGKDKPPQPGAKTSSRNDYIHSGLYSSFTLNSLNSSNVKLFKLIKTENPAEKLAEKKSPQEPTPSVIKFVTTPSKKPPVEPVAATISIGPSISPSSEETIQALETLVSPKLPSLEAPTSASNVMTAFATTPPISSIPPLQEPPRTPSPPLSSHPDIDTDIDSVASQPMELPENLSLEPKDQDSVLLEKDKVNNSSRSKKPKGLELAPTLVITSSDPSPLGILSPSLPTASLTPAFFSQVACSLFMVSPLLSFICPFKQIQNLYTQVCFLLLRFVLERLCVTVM
# Summary of the method: as §1
# [16] = biological target: T10, ETV2 (Homo sapiens, UniProt O00321 1-342); details: protein: recombinant; tags: N-terminal GST; dsDNA, one strand shown
# T10 sequence: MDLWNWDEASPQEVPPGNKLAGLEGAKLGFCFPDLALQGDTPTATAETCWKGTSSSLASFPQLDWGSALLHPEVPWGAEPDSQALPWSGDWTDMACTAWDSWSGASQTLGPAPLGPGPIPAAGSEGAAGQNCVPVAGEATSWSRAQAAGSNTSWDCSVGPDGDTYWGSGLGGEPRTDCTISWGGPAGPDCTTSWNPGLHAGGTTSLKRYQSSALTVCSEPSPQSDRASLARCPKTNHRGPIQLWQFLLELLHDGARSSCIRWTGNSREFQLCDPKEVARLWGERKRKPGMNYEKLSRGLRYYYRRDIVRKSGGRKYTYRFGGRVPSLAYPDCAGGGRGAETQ
# Summary of the method: as §1
# [17] = biological target: T11, ELF3 (Homo sapiens, UniProt P78545 1-371); details: protein: recombinant; tags: N-terminal GST; dsDNA, one strand shown
# T11 sequence: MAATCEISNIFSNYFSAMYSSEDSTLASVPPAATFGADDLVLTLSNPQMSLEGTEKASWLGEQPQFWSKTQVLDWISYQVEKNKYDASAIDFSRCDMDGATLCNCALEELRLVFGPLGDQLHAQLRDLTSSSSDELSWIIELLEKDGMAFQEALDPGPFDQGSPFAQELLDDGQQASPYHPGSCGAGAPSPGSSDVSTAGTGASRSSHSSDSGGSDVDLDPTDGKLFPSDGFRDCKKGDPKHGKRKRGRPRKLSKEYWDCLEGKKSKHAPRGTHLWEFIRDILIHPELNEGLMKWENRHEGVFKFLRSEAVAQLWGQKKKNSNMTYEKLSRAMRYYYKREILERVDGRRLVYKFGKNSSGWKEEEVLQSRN
# Summary of the method: as §1
# [18] = biological target: CRX (Homo sapiens, UniProt O43186 1-299); details: protein: recombinant; tags: N-terminal GST; dsDNA, one strand shown
# Summary of the method: as §1
# [19] = biological target: ETV1 (Homo sapiens, UniProt P50549 1-477); details: protein: recombinant; tags: N-terminal GST; dsDNA, one strand shown
# Summary of the method: as §1
# Chain of SPIB (Q01892 whole entry): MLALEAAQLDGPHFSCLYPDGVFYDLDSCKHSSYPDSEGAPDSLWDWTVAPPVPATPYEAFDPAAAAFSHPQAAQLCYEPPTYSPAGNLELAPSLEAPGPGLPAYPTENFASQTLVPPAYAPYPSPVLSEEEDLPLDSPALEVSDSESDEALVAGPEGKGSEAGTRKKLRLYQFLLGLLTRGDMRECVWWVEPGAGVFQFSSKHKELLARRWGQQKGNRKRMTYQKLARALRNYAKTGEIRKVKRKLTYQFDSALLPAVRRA
# Chain of ELF1 (P32519 whole entry): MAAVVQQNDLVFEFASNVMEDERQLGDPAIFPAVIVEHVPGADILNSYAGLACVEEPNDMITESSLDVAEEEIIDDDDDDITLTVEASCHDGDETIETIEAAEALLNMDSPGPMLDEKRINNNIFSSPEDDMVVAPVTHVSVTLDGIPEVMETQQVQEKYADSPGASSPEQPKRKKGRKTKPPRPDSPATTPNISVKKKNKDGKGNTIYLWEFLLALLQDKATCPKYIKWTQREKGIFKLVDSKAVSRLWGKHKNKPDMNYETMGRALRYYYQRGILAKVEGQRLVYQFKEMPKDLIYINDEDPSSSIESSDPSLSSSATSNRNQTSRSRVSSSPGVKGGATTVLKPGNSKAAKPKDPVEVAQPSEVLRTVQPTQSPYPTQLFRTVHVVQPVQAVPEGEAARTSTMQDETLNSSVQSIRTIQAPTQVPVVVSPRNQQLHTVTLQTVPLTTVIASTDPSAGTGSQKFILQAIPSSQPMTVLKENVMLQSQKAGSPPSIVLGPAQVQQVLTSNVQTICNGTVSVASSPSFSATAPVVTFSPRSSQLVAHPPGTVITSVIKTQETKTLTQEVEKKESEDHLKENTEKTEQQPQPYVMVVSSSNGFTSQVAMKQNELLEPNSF
# Chain of HSF1 (Q00613 whole entry): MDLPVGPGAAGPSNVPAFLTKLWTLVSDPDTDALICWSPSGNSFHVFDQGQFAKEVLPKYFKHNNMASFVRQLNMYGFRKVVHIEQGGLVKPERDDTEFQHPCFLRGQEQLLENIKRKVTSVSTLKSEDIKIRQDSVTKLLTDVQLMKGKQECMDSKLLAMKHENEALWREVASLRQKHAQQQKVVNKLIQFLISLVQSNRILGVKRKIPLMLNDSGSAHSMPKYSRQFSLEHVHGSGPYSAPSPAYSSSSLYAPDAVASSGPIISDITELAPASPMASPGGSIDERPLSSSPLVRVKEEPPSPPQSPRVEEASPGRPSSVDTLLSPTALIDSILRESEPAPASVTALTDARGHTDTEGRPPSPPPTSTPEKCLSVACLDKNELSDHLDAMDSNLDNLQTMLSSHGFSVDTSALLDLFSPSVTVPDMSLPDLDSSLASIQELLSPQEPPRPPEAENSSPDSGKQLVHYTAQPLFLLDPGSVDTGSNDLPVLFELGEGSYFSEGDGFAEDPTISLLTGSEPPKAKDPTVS
# Chain of ETV1 (P50549 whole entry): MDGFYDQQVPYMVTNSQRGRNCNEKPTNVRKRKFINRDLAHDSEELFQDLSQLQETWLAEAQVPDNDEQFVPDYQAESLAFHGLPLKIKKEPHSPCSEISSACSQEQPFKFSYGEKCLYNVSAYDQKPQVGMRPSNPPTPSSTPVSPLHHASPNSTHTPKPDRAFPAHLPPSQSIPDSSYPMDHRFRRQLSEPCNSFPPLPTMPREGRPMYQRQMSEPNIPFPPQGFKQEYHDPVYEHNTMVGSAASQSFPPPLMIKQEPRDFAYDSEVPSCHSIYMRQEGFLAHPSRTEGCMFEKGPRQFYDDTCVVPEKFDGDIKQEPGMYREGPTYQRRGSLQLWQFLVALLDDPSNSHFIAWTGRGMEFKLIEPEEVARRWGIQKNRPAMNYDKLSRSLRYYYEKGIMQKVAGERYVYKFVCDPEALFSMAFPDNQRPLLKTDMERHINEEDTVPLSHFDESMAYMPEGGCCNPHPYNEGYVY
# Chain of ELF4 (Q99607 whole entry): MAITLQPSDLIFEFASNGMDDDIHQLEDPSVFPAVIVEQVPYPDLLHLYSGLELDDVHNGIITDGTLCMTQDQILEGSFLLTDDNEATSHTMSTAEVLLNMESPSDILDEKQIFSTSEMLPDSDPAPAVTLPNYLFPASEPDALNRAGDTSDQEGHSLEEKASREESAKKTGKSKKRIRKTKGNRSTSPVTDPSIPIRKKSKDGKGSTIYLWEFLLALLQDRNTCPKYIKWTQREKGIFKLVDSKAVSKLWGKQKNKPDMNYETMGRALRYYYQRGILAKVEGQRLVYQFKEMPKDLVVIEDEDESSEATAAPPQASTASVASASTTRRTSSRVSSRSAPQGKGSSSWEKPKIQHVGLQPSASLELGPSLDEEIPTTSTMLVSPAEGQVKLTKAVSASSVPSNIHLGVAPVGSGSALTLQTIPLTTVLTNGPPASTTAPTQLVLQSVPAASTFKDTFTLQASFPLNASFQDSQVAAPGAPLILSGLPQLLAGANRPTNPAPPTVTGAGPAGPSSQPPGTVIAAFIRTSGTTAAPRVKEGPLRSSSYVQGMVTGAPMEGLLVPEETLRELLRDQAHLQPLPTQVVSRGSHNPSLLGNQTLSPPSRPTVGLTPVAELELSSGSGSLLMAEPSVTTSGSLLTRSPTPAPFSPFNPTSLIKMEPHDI
# Chain of CRX (O43186 whole entry): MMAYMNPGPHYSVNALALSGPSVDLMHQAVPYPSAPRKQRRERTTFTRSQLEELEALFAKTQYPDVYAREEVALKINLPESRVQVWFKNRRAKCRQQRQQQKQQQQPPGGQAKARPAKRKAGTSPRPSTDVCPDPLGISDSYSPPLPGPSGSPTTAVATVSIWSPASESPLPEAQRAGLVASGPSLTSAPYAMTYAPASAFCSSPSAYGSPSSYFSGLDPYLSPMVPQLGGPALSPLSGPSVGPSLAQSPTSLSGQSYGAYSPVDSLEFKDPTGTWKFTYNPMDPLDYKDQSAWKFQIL
# Chain of ETV5 (P41161 whole entry): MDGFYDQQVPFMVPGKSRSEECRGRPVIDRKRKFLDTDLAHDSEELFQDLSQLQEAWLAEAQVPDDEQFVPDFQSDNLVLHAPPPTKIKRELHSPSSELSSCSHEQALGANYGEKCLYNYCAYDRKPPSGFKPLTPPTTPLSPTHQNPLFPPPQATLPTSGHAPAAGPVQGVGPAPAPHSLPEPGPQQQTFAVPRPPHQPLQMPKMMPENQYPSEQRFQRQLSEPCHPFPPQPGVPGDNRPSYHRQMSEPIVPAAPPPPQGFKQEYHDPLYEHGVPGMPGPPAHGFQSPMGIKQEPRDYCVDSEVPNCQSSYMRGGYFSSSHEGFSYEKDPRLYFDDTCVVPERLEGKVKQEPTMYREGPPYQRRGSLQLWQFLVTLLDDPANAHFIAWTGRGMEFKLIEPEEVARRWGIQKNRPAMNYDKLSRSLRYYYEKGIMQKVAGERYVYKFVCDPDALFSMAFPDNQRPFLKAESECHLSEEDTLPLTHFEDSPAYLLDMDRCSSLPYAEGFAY
sequence,measurement,setting,value
TTATGG,binding signal,[1],"1.42 fold enrichment (6-mer frequency, TF over GST control)"
same,binding signal,[2],"1.39 fold enrichment (6-mer frequency, TF over GST control)"
same,binding signal,[3],"1.39 fold enrichment (6-mer frequency, TF over GST control)"
same,binding signal,[4],"1.3 fold enrichment (6-mer frequency, TF over GST control)"
same,binding signal,[5],"1.3 fold enrichment (6-mer frequency, TF over GST control)"
same,binding signal,[6],"1.46 fold enrichment (6-mer frequency, TF over GST control)"
same,binding signal,[7],"1.34 fold enrichment (6-mer frequency, TF over GST control)"
same,binding signal,[8],"1.44 fold enrichment (6-mer frequency, TF over GST control)"
same,binding signal,[9],"1.39 fold enrichment (6-mer frequency, TF over GST control)"
same,binding signal,[10],"1.33 fold enrichment (6-mer frequency, TF over GST control)"
same,binding signal,[11],"1.39 fold enrichment (6-mer frequency, TF over GST control)"
same,binding signal,[12],"1.74 fold enrichment (6-mer frequency, TF over GST control)"
same,binding signal,[13],"1.53 fold enrichment (6-mer frequency, TF over GST control)"
same,binding signal,[14],"1.31 fold enrichment (6-mer frequency, TF over GST control)"
same,binding signal,[15],"1.24 fold enrichment (6-mer frequency, TF over GST control)"
same,binding signal,[16],"1.45 fold enrichment (6-mer frequency, TF over GST control)"
same,binding signal,[17],"1.53 fold enrichment (6-mer frequency, TF over GST control)"
same,binding signal,[18],"2.62 fold enrichment (6-mer frequency, TF over GST control)"
same,binding signal,[19],"1.41 fold enrichment (6-mer frequency, TF over GST control)"
